Screening data as filed in PubChem BioAssay.
A selection: hits, their analogues and other compounds. The true share with any hit is near 0.45%.
TexasRed fluor: alters Texas Red total fluorescence, flagging assay interference; TRb/SRC2 Texas Red total fluorescence interference; Potency, µM (series often up to 106 µM), for the others: at the highest dose fluorescence change, negative = quenching; 280,000 compounds, 0.29% hits; AID 1479; active = well fitted curve in either direction with a large enough effect; inconclusive = small, poorly fitted or top-dose-only effect; also: potency is read from the fitted curve at half-maximal effect; % is scaled to controls: 0 for no effect and ±100 for the full control effect
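Flags fluorescent or light-absorbing compounds by total fluorescence, S + 2P, at 555 nm excitation and 632 nm emission. Mixture: 20 nM Texas Red SRC2 peptide, 0.6 uM human TRb LBD, 1 uM T3, 5% DMSO; compound exposure 5 h at ambient temperature.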
ERG Ets-DNA blk: inhibitors of human ERG Ets domain-DNA interaction | P11308 | fluorescence polarization, His-ERG Ets domain / labelled DNA | Potency, µM (top dose mostly 76.9 µM), without a hit: at the top dose FP activity, negative = inhibition, actives largely listed as inhibitors | 370,000 compounds, 0.028% hits | AID 624246; active = well fitted inhibition curve with a large enough effect in the polarisation, with a control signal flat; inconclusive = small, poorly fitted or top-dose-only effect, or effect the other way, or a change in a side signal; inactive = no such curve, though single readings can be large or run the other way; the % refers to the polarisation;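 also: polarization taken with two DNA probes labelled with fluorescein and Texas red; potency is read from the fitted curve at half-maximal effect; % of control where 0% means no effect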
Target sequence (P11308 whole entry, looked up, the tested form may be a part): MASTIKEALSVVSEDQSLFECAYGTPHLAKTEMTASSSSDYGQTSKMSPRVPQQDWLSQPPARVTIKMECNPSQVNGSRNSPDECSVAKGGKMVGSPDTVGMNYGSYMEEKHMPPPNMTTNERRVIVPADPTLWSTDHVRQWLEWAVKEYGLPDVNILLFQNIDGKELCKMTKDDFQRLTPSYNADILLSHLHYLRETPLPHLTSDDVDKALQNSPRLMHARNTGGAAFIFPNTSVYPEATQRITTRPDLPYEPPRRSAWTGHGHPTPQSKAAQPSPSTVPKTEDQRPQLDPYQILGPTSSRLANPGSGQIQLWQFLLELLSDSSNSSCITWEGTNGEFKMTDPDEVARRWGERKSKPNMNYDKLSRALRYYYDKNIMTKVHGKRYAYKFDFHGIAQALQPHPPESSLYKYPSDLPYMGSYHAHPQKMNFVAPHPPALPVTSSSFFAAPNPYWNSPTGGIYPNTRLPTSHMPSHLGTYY
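His-tagged ERG Ets domain (1 uM in the protein solution; 300mM KCl, 50mM Tris-HCl, 1mM EDTA, 1mM DTT, pH 7.5) received compound, then a probe mix of 5 nM fluorescein-DNA and 100nM Texas-615-DNA. Fluorescence polarization was read for both dyes.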
RGS12 GoLoco inh-1: inhibitors of human Gai1-RGS12 GoLoco interaction (red fluorophore). Gai1:RGS12 GoLoco peptide FP, rhodamine, 10 min. Potency, µM (titrated, usually from 61.6 µM), without a hit: at the top dose activity, negative = inhibition, most hits filed as inhibitors. 230,000 compounds, 0.44% hits. AID 880; active = well fitted inhibition curve with a large enough effect, not every such curve was filed as active; inactive = no such curve, though single readings can be large or run the other way; also: potency is read from the fitted curve at half-maximal effect; % is scaled to controls: 0 for no effect and ±100 for the full control effect; nearly all actives have a fitted effect of over 30% in size
Target sequence (P63096 whole entry, looked up): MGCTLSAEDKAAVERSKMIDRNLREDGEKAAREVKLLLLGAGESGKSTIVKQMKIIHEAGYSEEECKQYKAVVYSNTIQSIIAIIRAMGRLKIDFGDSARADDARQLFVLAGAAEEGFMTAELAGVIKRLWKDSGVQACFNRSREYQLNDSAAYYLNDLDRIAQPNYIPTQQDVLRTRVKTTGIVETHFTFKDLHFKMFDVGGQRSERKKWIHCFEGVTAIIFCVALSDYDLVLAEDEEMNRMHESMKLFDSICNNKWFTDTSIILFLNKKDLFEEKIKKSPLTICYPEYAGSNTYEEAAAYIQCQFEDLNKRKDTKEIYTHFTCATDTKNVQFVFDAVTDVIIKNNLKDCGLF
Integrin act MD: integrin-mediated muscular dystrophy alleviation activation; alpha7betagal myoblasts, beta-gal FDG fluorescence, 48 h; Potency, µM (highest dose often 38.3 µM), without a hit: top-dose activation, most hits filed as activators; AID 624291; 350,000 compounds, 0.064% hits;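 also: potency is read from the fitted curve at half-maximal effect; 100% = response of the positive control SU9516; nearly all actives have a fitted effect of over 60% in size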
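Alpha7betagal+/- myoblasts (passage 13) were plated 16-24 hr, then exposed to compounds (1:260 dilution of DMSO stock) for 48 hours at 37C. After MPER lysis, β-galactosidase reporter activity was read as FDG fluorescence (ex 480/em 540) after 30 minutes.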
TRb-SRC2 inh: disrupts binding of human TR beta to SRC2; 280,000 compounds, 0.065% hits; TRbeta-SRC2 peptide binding, fluorescence polarization; receptor liganded with 1 µM T3; Potency, µM (doses to about 106 µM), for the others: top-dose activity change, negative = inhibition, most hits filed as inhibitors; AID 1469;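 also: potency is read from the fitted curve at half-maximal effect; plate controls were bound peptide for no effect and peptide without receptor for full effect; nearly all actives have a fitted effect of over 50% in size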
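Read-out is fluorescence polarization (555 nm excitation, 632 nm emission) of a Texas Red SRC2 coactivator peptide; loss of signal reflects blocked binding to human TRb ligand-binding domain in the presence of 1 uM T3.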
CBFb-RUNX1 inh: CBF-beta/RUNX1 interaction disruption | AlphaScreen CBFb-His/RUNX1-biotin binding, biochemical | Potency, µM (series often up to 59.8 µM), for inactives: at the highest dose activity, negative = inhibition, most hits filed as inhibitors | Q01196+Q13951 | 230,000 tested, under 10 active; also: % of control where 0% means no effect
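CBF-beta (His) and RUNX1 (biotin), 30 nM each; 20 min preassociation; + compound, 15 min; + beads 50 ng each (Ni, streptavidin), 90 min; RT; AlphaScreen read.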
RGS12 GoLoco inh-2: disrupts Gai1 binding to human RGS12 GoLoco peptide; 110 compounds, 50% hits; Gai1/rhodamine-RGS12 GoLoco peptide fluorescence polarization; shares compounds with RGS12 GoLoco inh-1; Potency, µM (series often up to 57.1 µM), for inactives: top-dose activity, negative = inhibition, usual class: inhibitors
The depositor's hits bear a star; ! = not confirmed by another sample; [ ] = dose if it differs, or a comment. Unless noted, calls follow the shape of the dose curve; as a rule, active = well fitted curve in the direction sought with a large enough effect; inconclusive = small, poorly fitted or top-dose-only effect, or another doubt; inactive = no such curve, though single readings can be large; an effect the other way counts as inactive or inconclusive.

What do the screens show for `CS(=O)(=O)N1CCCC(C(=O)c2cccc(Cl)c2)C1` (configuration not stated)?
TexasRed fluor: -1%; ERG Ets-DNA blk: 4%; RGS12 GoLoco inh-1: 6%; Integrin act MD: 0%; TRb-SRC2 inh: 0%; CBFb-RUNX1 inh: 4%

What do the screens show for `CCCCCCCCCCCCCCCCN(C)C`?
TexasRed fluor: -3%[201 µM]; TRb-SRC2 inh: 0%[201 µM]

What do the screens show for `COC(=O)C/C=C1\c2ccc3c(c2[C@@H](OC)[C@@H]1C)OCO3`?
TexasRed fluor: -2%; RGS12 GoLoco inh-1: 0%; TRb-SRC2 inh: 9%; CBFb-RUNX1 inh: 4%

Results for CCN(C(=O)c1ccc(S(=O)(=O)N2CCCC2)cc1)C1CCS(=O)(=O)C1 (configuration not stated) ?
ERG Ets-DNA blk: 17%; Integrin act MD: -9%

Results for O=C1c2cccc3c(O)ccc(c23)C(=O)N1Cc1ccccc1 ?
TexasRed fluor: 2%; ERG Ets-DNA blk: inconclusive; RGS12 GoLoco inh-1: 11µM*; Integrin act MD: -56%; TRb-SRC2 inh: -3%; CBFb-RUNX1 inh: 18%; RGS12 GoLoco inh-2: 11µM*

What do the screens show for `O=S(=O)(Nc1cc(O)cc2cccnc12)c1ccc(Br)s1`?
TexasRed fluor: -5%; TRb-SRC2 inh: -20%; CBFb-RUNX1 inh: inconclusive

How did C[n+]1cc2c3c(ccc2c2ccc4cc5c(cc4c21)OCO5)OCO3 do in these assays?
TexasRed fluor: -3%; RGS12 GoLoco inh-1: 14µM*!; TRb-SRC2 inh: 0%; CBFb-RUNX1 inh: inconclusive; RGS12 GoLoco inh-2: 25µM*

How did COc1cc(CN(C(=S)NCC(=O)NC2CC2)C2CCCC2)cc(OC)c1OC do in these assays?
TexasRed fluor: 0.089µM*[quencher]; ERG Ets-DNA blk: 0%; RGS12 GoLoco inh-1: 12%; Integrin act MD: 19%; TRb-SRC2 inh: inconclusive; CBFb-RUNX1 inh: -6%

What do the screens show for `COc1cc(OC)c(C2CC(=O)N3CN(c4ccc(C)cc4)CSC3=C2C#N)cc1OC` (configuration not stated)?
TexasRed fluor: 1%; ERG Ets-DNA blk: -1%; RGS12 GoLoco inh-1: 8.9µM*; Integrin act MD: -19%; TRb-SRC2 inh: 3%; CBFb-RUNX1 inh: -4%; RGS12 GoLoco inh-2: inconclusive

What do the screens show for `O=C1c2c(O)cc(O)cc2O[C@H](c2ccc(O)c(O)c2)C1O` (some centres not stated)?
TexasRed fluor: -5%; TRb-SRC2 inh: -1%; CBFb-RUNX1 inh: -14%

Results for Cc1cc2nc3c(=O)n(C4CCCCC4)c(=O)[nH]c3nc2cc1N ?
TexasRed fluor: 0%; ERG Ets-DNA blk: -2%; RGS12 GoLoco inh-1: -28%; Integrin act MD: -1%; TRb-SRC2 inh: 4%; CBFb-RUNX1 inh: 4%; RGS12 GoLoco inh-2: inconclusive

Results for CCOc1ccc(N(CC(=O)N/N=C/c2ccc(OC(C)C)cc2)S(C)(=O)=O)cc1 ?
TexasRed fluor: -2%; ERG Ets-DNA blk: 9%; RGS12 GoLoco inh-1: 10µM*; Integrin act MD: inconclusive; TRb-SRC2 inh: 8%; CBFb-RUNX1 inh: -6%; RGS12 GoLoco inh-2: 5%[0.0121 µM]

Results for CCC1=NNc2cccc3c(OC)ccc1c23 ?
TexasRed fluor: -18%; RGS12 GoLoco inh-1: 18µM*; TRb-SRC2 inh: -22%

How did C[C@H](NC(=O)[C@@H](Cc1c[nH]c2ccccc12)NC(=O)[C@@H](N)Cc1cnc[nH]1)C(=O)N[C@@H](Cc1c[nH]c2ccccc12)C(=O)N[C@H](Cc1ccccc1)C(=O)N[C@@H](CCCCN)C(N)=O do in these assays?
TexasRed fluor: 2%; TRb-SRC2 inh: 6%; CBFb-RUNX1 inh: 12%

What do the screens show for `CCCCCCCCCCCCCCCCCC#N`?
TexasRed fluor: 4%[201 µM]; TRb-SRC2 inh: -2%[201 µM]

What do the screens show for `Cc1nn(C)c(C)c1N1C(=O)c2cccc3c(N)ccc(c23)C1=O`?
TexasRed fluor: 1%; ERG Ets-DNA blk: 35µM*; RGS12 GoLoco inh-1: 22µM*; Integrin act MD: -55%; TRb-SRC2 inh: -10%; CBFb-RUNX1 inh: 9%; RGS12 GoLoco inh-2: 13µM*

What do the screens show for `CC(=O)Nc1cccc(NC(=O)COC(=O)CO/N=C(\C)c2ccc3c(c2)OCO3)c1`?
ERG Ets-DNA blk: -5%; Integrin act MD: 20%

How did CC(C)C[C@H](NC(=O)CNC(=O)[C@H](C)NC(=O)[C@H](CC(C)C)NC(=O)[C@H](CCCNC(=N)N)NC(=O)[C@H](Cc1cnc[nH]1)NC(=O)[C@@H](NC(=O)[C@@H](N)C(C)C)[C@@H](C)O)C(=O)N[C@@H](CC(C)C)C(=O)N[C@@H](CO)C(=O)N[C@@H](CCCNC(=N)N)C(=O)N[C@@H](CO)C(=O)NCC(=O)NCC(=O)N[C@H](C(=O)N[C@H](C(=O)N[C@@H](CCCCN)C(=O)N[C@@H](CC(N)=O)C(=O)N[C@@H](CC(N)=O)C(=O)N[C@@H](Cc1ccccc1)C(=O)N[C@H](C(=O)N1CCC[C@H]1C(=O)N[C@H](C(=O)N[C@@H](CC(N)=O)C(=O)N[C@H](C(=O)NCC(=O)N[C@@H](CO)C(=O)N[C@@H](CCCCN)C(=O)N[C@@H](C)C(=O)N[C@@H](Cc1ccccc1)C(N)=O)C(C)C)[C@@H](C)O)C(C)C)C(C)C)C(C)C do in these assays?
TexasRed fluor: 0%; TRb-SRC2 inh: 1%; CBFb-RUNX1 inh: 11%

What do the screens show for `C=C1C(=O)OC(CCCCCCCC)C1C(=O)O` (configuration not stated)?
TexasRed fluor: -2%; TRb-SRC2 inh: -25%; CBFb-RUNX1 inh: 8%

How did CC1(C)CC(NCCCCCCNC2CC(C)(C)NC(C)(C)C2)CC(C)(C)N1 do in these assays?
TexasRed fluor: 1%[201 µM]; TRb-SRC2 inh: 6%[201 µM]

How did C=CCn1c(=O)n(C2OC(CO)C(O)C2O)c2nc(N)[nH]c(=O)c21 (configuration not stated) do in these assays?
TexasRed fluor: 1%; TRb-SRC2 inh: 7%; CBFb-RUNX1 inh: 10%
